Laboratory results: the supplement of paper PMC13380429

Tested on: Vero E6 infected with SARS-CoV-2
Experiment: inhibition of SARS-CoV-2 cytopathic effect; higher = more antiviral protection, active = above 15
Conditions: 48 h

Measured: inhibition of SARS-CoV-2 cytopathic effect

Cc1cc(N2CCN([C@@H]3CN[C@H](C(=O)N4CCSC4)C3)CC2)n(-c2ccccc2)n1 [teneligliptin]
inactive: 1 nM 0.52% | 8.33 nM 1.21% | 100 nM 1% | 833.33 nM 1.12% | 10000 nM -2.67%

CC1=C(/C=C/C(C)=C/C=C/C(C)=C/C=C/C=C(C)/C=C/C=C(C)/C=C/C2=C(C)C(=O)[C@@H](O)CC2(C)C)C(C)(C)C[C@H](O)C1=O [astaxanthin]
inactive: 1 nM -9.22% | 8.33 nM -11% | 100 nM -9.1% | 833.33 nM -8.76% | 10000 nM -11.5%

O=C(c1ccccc1)c1ccc2n1CCC2C(=O)O (stereo not given) [ketorolac]
inactive: 1 nM -4.39% | 8.33 nM -2.99% | 100 nM -1.5% | 833.33 nM 2.44% | 10000 nM -4.37%

Nc1ccc(F)cc1NC(=O)c1ccc(CNC(=O)/C=C/c2cccnc2)cc1 [chidamide]
inactive: 1 nM 0.62% | 8.33 nM 0.21% | 100 nM -1.13% | 833.33 nM 1.82% | 10000 nM -0.06%

CCNC(=O)[C@H]1O[C@@H](n2cnc3c(N)ncnc32)[C@H](O)[C@@H]1O
inactive: 1 nM 3.12% | 8.33 nM 1.83% | 100 nM -2.78% | 833.33 nM -3.3% | 10000 nM -1.61%

CC(C)(NS(=O)(=O)c1ccc(Oc2ccc(F)cc2)cc1)C(=O)NO
inactive: 1 nM 3.55% | 8.33 nM 0.75% | 100 nM 2.56% | 833.33 nM 0.48% | 10000 nM -0.6%

C[C@@H]1CN(Cc2ccc(F)cc2)CCN1C(=O)COc1ccc(Cl)cc1NC(N)=O
inactive: 1 nM -1.77% | 8.33 nM -0.1% | 100 nM -2% | 833.33 nM -1.98% | 10000 nM -1.75%

O=C(O)COc1nn(Cc2ccccc2)c2ccccc12 [bendazac]
inactive: 1 nM -1.4% | 8.33 nM 2.21% | 100 nM 0.57% | 833.33 nM -1.97% | 10000 nM -2.52%

Cn1cnc2c(NCc3ccccc3)nc(NCCO)nc21 [olomoucine]
inactive: 1 nM 1.4% | 8.33 nM 1.88% | 100 nM 1.77% | 833.33 nM -0.46% | 10000 nM -0.63%

CCN(CCNC(=O)Nc1ccccc1Br)c1cccc(C)c1
inactive: 1 nM -0.09% | 8.33 nM 2.65% | 100 nM -0.41% | 833.33 nM -0.7% | 10000 nM 0.98%

N#C/C(=C1/SCC(c2ccccc2Cl)S1)n1ccnc1 (stereo not given) [lanoconazole]
inactive: 1 nM 0.51% | 8.33 nM 2.17% | 100 nM 4.14% | 833.33 nM 0.83% | 10000 nM 0.48%

CCCCCCCCCCCCC[N+](C)(C)Cc1ccccc1 [benzalkonium]
inactive: 1 nM -0.66% | 8.33 nM 0.17% | 100 nM -0.42% | 833.33 nM 1.78% | 10000 nM -8.08%

O=c1c(-c2ccc(O)cc2)coc2c([C@@H]3O[C@H](CO)[C@@H](O)[C@H](O)[C@H]3O)c(O)ccc12 [kakonein]
inactive: 1 nM -2.72% | 8.33 nM -3.42% | 100 nM -3.81% | 833.33 nM -5.79% | 10000 nM -6.74%

N#Cc1ccncn1 [4-pyrimidinecarbonitrile]
inactive: 1 nM 3.43% | 8.33 nM 1.7% | 100 nM 4.16% | 833.33 nM 0.49% | 10000 nM -3.8%

CS(=O)(=O)c1cccc(CNc2nc(Nc3ccc4c(c3)CCC(=O)N4)ncc2C(F)(F)F)c1
inactive: 1 nM -1.14% | 8.33 nM -1.29% | 100 nM 0.06% | 833.33 nM 1.33% | 10000 nM -3.75%

O=C(N[C@@H]1CC[C@@H](c2cccc(F)c2F)CN(CC(F)(F)F)C1=O)N1CCC(n2c(=O)[nH]c3ncccc32)CC1 [telcagepant]
inactive: 1 nM 0.8% | 8.33 nM 6.42% | 100 nM 7.5% | 833.33 nM 2.53% | 10000 nM 5.63%

CC(C)(C)NCC(O)c1cc(Cl)c(N)c(Cl)c1 (stereo not given) [clenbuterol]
inactive: 1 nM -0.45% | 8.33 nM -0.13% | 100 nM 1.96% | 833.33 nM -0.35% | 10000 nM -2.77%

CO[C@H]1CC[C@H](N(c2cc(C3=CCCCC3)sc2C(=O)O)C(=O)[C@H]2CC[C@H](C)CC2)CC1
inactive: 1 nM 0.5% | 8.33 nM 0.07% | 100 nM -0.07% | 833.33 nM 0.31% | 10000 nM 0.21%

Cc1cc(O)c2c(c1)C(=O)c1cc(O)cc(O)c1C2=O [emodin]
inactive: 1 nM -1.74% | 8.33 nM 0.93% | 100 nM -1.79% | 833.33 nM 1.29% | 10000 nM 2.24%

COc1ccc(-c2nc(N3CCOCC3)c3sc(CN(C)c4ncc(C(=O)NO)cn4)cc3n2)cn1
inactive: 1 nM -0.39% | 8.33 nM -5.36% | 100 nM -18.1% | 833.33 nM -20.7% | 10000 nM -21.4%

Cc1nc(C#Cc2ccnc(Cl)c2)c(C)n1-c1ccc(F)cc1 [basimglurant]
inactive: 1 nM -0.13% | 8.33 nM -0.64% | 100 nM -2.56% | 833.33 nM -1.39% | 10000 nM 4.98%

CCN(CC)C(=S)S [ditiocarb-sodium-trihydrate]
inactive: 1 nM 0.85% | 8.33 nM -0.21% | 100 nM 0.86% | 833.33 nM -0.23%
active: 10000 nM 23.6%

C=CCN1C[C@H](C(=O)N(CCCN(C)C)C(=O)NCC)C[C@@H]2c3cccc4[nH]cc(c34)C[C@H]21 [cabergoline]
inactive: 1 nM -19% | 8.33 nM -12.2% | 100 nM -10% | 833.33 nM -8.73% | 10000 nM -14.1%

CC(=O)[O-].CC(=O)[O-].N.NC1CCCCC1.[Cl-].[Cl-].[Pt+4] [satraplatin]
inactive: 1 nM 3.89% | 8.33 nM -0.13% | 100 nM 2.26% | 833.33 nM 1.69%
active: 10000 nM 23.8%

COc1cc(-c2cc(-c3cccc(O)c3)cnc2N)cc(OC)c1OC
inactive: 1 nM -0.86% | 8.33 nM -1.83% | 100 nM -1.83% | 833.33 nM 1.55% | 10000 nM 2.09%

CC(=O)O[C@]1(C(C)=O)CC[C@H]2[C@@H]3C=C(C)C4=CC(=O)CC[C@@H]4[C@H]3CC[C@@]21C [nomegestrol-acetate]
inactive: 1 nM -1.8% | 8.33 nM -1.93% | 100 nM 0.03% | 833.33 nM 1.28% | 10000 nM -2.55%

COc1ccc2ccc(=O)oc2c1CC=C(C)C [osthol]
inactive: 1 nM 2.39% | 8.33 nM 6.22% | 100 nM 1.91% | 833.33 nM 3.87% | 10000 nM 2.49%

O=C(c1ccc(-c2ccc(Cl)cc2)o1)N(Cc1ccccn1)c1ccc(N2CCNCC2)cc1
inactive: 1 nM -2.64% | 8.33 nM 1.12% | 100 nM -0.23% | 833.33 nM -1.66%
active: 10000 nM 43.8%

c1ccc2cc(C3=NCCN3)ncc2c1
inactive: 1 nM 1.6% | 8.33 nM 1.22% | 100 nM 2.06% | 833.33 nM -0.28% | 10000 nM 1.35%

CN(C)CCCSC(=N)N [dimaprit]
inactive: 1 nM 0.47% | 8.33 nM 0.92% | 100 nM -0.82% | 833.33 nM -1.15% | 10000 nM 2.17%

Oc1ccc2ccccc2c1 [beta-naphthol]
inactive: 1 nM -0.51% | 8.33 nM -1.33% | 100 nM 2.24% | 833.33 nM 5.34% | 10000 nM 2.59%

NC(=O)NO [hydroxyurea]
inactive: 1 nM 0.66% | 8.33 nM -0.23% | 100 nM 0.03% | 833.33 nM 0.46% | 10000 nM 1.29%

CNCc1ccc(-c2[nH]c3cc(F)cc4c3c2CCNC4=O)cc1 [rucaparib]
inactive: 1 nM 1.82% | 8.33 nM 5.76% | 100 nM 7.61% | 833.33 nM 5.18% | 10000 nM 0.16%

Cc1cccc(NC(=O)N[C@@H]2N=C(c3ccccc3)c3ccccc3N(C)C2=O)c1
inactive: 1 nM -0.47% | 8.33 nM 1.7% | 100 nM 0.28% | 833.33 nM 0.31% | 10000 nM 0.03%

O=C(OCCOCCO)c1ccccc1Nc1cccc(C(F)(F)F)c1 [etofenamate]
inactive: 1 nM 1.16% | 8.33 nM -1.53% | 100 nM 0.55% | 833.33 nM -0.46% | 10000 nM -2.39%

CCN(CC)CCNC(=O)COc1ccc(OC)cc1 [mefexamide]
inactive: 1 nM 1.84% | 8.33 nM 2.71% | 100 nM -0.86% | 833.33 nM -0.89% | 10000 nM -2.3%

C[C@@H]1CC[C@@]2(OC1)O[C@H]1C[C@H]3[C@@H]4CC=C5C[C@@H](O[C@@H]6O[C@H](CO)[C@@H](O[C@@H]7O[C@@H](C)[C@H](O)[C@@H](O)[C@H]7O)[C@H](O)[C@H]6O[C@@H]6O[C@@H](C)[C@H](O)[C@@H](O)[C@H]6O)CC[C@]5(C)[C@H]4CC[C@]3(C)[C@H]1[C@@H]2C [dioscin]
inactive: 1 nM -2.63% | 8.33 nM 0.88% | 100 nM -2.63% | 833.33 nM 0.22% | 10000 nM -12.2%

C/C(=C\c1csc(C)n1)[C@@H]1C[C@@H]2O[C@]2(C)CCC[C@H](C)[C@H](O)[C@@H](C)C(=O)C(C)(C)[C@@H](O)CC(=O)N1 [ixabepilone]
inactive: 1 nM -3.63% | 8.33 nM 0.38% | 100 nM -5.48% | 833.33 nM -6.58% | 10000 nM -2.57%

CCC[C@H](Nc1nc(-c2ccc(NC(=O)NCC)c(OC)c2)ncc1C)c1cccnc1
inactive: 1 nM 0.07% | 8.33 nM -1.4% | 100 nM -1.33% | 833.33 nM -0.69% | 10000 nM -2.7%
